Records with an inconclusive call do not appear. Active and inactive are the calls of the source. The call rests on the fitted dose curve; in most records, active means well fitted cell-killing curve with a large enough effect; inconclusive means small, poorly fitted or top-dose-only effect; inactive means no such curve, though single readings can be large or run the other way.
Experiment: qHTS of pediatric cancer cell lines to identify multiple opportunities for drug repurposing: Primary screen for SK-N-SH cells (AID 1347098); further: nearly all actives have a fitted effect of over 65% in size;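 on activity change, negative = cytotoxic: DMSO served as neutral control and bortezomib at 2.3 µM as positive control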
Conditions: SK-N-SH viability, CellTiter-Glo luminescence, 48 h; series mostly up to 57 µM; activity change, negative = cytotoxic: at the top concentration
Outline: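 Cells (500-1,000/well) rested 5 h, then received compounds for 48 h; metabolically active cells were measured by CellTiter-Glo luminescence. Final concentrations spanned up to 46 µM (MIPE, 11-point) or 0.59 nM-46 µM (NPC, 8-point) in primary screens, 11-point in follow-ups.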
On the % scale 0 is the no-effect control and ±100 the full control effect; potency means the concentration at half of the fitted maximal effect.

SMILES | activity change, negative = cytotoxic | Potency
Cc1cc(O)c2c(c1)C(=O)c1cc(O)cc(O)c1C2=O | -2.34% (inactive) | 
c1ccc2[nH]c(-c3cscn3)nc2c1 |  | inactive
O=C(CCc1ccc(O)cc1)c1c(O)cc(O)cc1O | 14% (inactive) | 
COC1=C(OC)C(=O)C(CCCCCCCCCCO)=C(C)C1=O | 7.13% (inactive) | 
Cc1cc(C2CCCCC2)n(O)c(=O)c1 |  | 1.09 µM (active)
CC(=O)O[C@H]1C(=O)[C@@]2(C)C([C@H](OC(=O)c3ccccc3)[C@]3(O)C[C@H](OC(=O)[C@H](O)[C@@H](NC(=O)c4ccccc4)c4ccccc4)C(C)=C1C3(C)C)[C@]1(OC(C)=O)CO[C@@H]1C[C@@H]2O (some centres undefined) | -23.5% (inactive) | 
COc1cc(C(C)=O)ccc1OCCCN1CCC(c2noc3cc(F)ccc23)CC1 | -21.8% (inactive) | 
OC(CN1CCN(c2cccc(Cl)c2)CC1)C(c1ccccc1)c1ccccc1 (centres undefined) |  | 15.2 µM (active)
C[C@H](Cc1ccc(O)c(O)c1)[C@@H](C)Cc1ccc(O)c(O)c1 | -6.32% (inactive) | 
